Compounds without any hit were thinned out: in the full panel of roughly 83,000, 20% have a hit.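 Percent growth is the endpoint: 0 to 100 indicates growth inhibition (40 means 60% inhibition), 0 means no net growth, and negative values indicate cell death.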 Activity calls are given as the source filed them. Rule for the calls: active = growth percent below 10; inactive = the rest.
What follows are compounds tested on MDA-MB-468 breast (assay: NCI-60 one-dose screen, 48 h (100 = growth as untreated, 0 = no growth, -100 = all killed)). Conditions: 10 µM unless noted.
`FC(F)(F)C1=NNC(c2ccc3ccccc3c2)=NN1` was tested, and the growth was 108% (inactive). In the case of `N#Cc1c(N)nc2c(nnn2-c2cccc(Br)c2)c1N`, the growth is reported as 92.9% (inactive). For `CC(C)c1c(C(=O)c2ccccc2)c(-c2ccccc2)c(-c2ccc(F)cc2)n1CC[C@@H](O)C[C@@H](O)CC(=O)O`, the growth was 39.2% (inactive). `Cc1ccc(-c2nc([P+](c3ccccc3)(c3ccccc3)c3ccccc3)c(N3C[C@H]4C[C@H](C3)c3cccc(=O)n3C4)o2)cc1` was tested, and the growth was -9.01% (active). `CC(C)OC(=O)N1CCOCC1` was tested, and the growth was 97.2% (inactive). With `COc1ccc(CCNC=O)cc1OC` the growth was 77.7% (inactive). With `O=C(O)CCCCSCCCCC(=O)O` the growth was 95.3% (inactive). With `Cc1c(Cl)cccc1NS(=O)(=O)c1ccccc1` the growth was 93.2% (inactive). With `CCCCCC(=O)Oc1ccc(/C(=C(\C)c2ccc(OC)cc2)c2ccc(OCCN3CCCCC3)cc2)cc1` the growth was 85.3% (inactive). With `COc1ccc(-n2c(SCC(=O)Nc3ccc(-c4nc5ccccc5[nH]4)cc3)nc3ccccc3c2=O)cc1` the growth was -88.2% (active). With `CCOC(=O)c1nnn(-c2no[n+]([O-])c2-c2ccc(OC)cc2)c1COc1cccc2cccnc12` the growth was 33.6% (inactive). For `CCOC(=O)Nc1ccc2c(c1)C(=O)N(CC)c1ccccc1O2`, the growth was -3.61% (active). In the case of `Nc1ncnc2c1C(c1ccc(Br)cc1)c1sc3c(F)cccc3c1O2` (stereo not given), the growth is reported as 103% (inactive). For `COc1ccc(C(=O)N2c3ccccc3Sc3ccccc32)c(OC)c1`, the growth was 0.159% (active). `C=CCN=c1sc2c(n1NC(=O)c1cc3ccc1CCc1ccc(cc1)CC3)C(=O)c1ccccc1C2=O` was tested, and the growth was -30.1% (active). For `CCOC(=O)C1(N)CCCCC1`, the growth was 105% (inactive). With `CCc1cccc2c3c(sc12)C(c1ccc(F)cc1)C(C#N)=C(N)O3` (stereo not given) the growth was 31.2% (inactive). In the case of `CN(C)CCCNc1c2ccccc2nc2c1oc1ccc(Cl)cc12`, the growth is reported as 5.14% (active). For `CCSc1ccc2c(c1)N(CCCN1CCN(C)CC1)c1ccccc1S2`, the growth was -3.41% (active). With `Cc1cc(C(C)(C)C)ccc1S` the growth was 104% (inactive). `CC(C)(N)COS(=O)(=O)O` was tested, and the growth was 107% (inactive). For `CCOc1cccc(-c2nc(N)nc(Nc3ccccc3SSc3ccccc3Nc3nc(N)nc(-c4cccc(OCC)c4)n3)n2)c1`, the growth was 107% (inactive). In the case of `Cc1[nH]n(C(=S)Nc2nc3cc(Cl)c(F)cc3s2)c(=O)c1N=Nc1ccc(F)c(Cl)c1`, the growth is reported as 114% (inactive). In the case of `CN(C)CCN1C(=O)c2c(c3c4ccccc4n4c3c3c2c2ccccc2n3C2CC(O)C(O)C4(C)O2)C1=O` (stereo not given), the growth is reported as 12.8% (inactive). In the case of `Clc1ccc(C2=NN(c3ccccc3)[C@H](c3cn(-c4ccccc4)nc3-c3ccccc3)C2)cc1`, the growth is reported as 109% (inactive). For `O=S(=O)(O)c1ccc(N/N=C/c2ccccc2Cl)cc1`, the growth was 107% (inactive). In the case of `CN1CCN(Cc2ccc(NC(=O)c3cc(C#Cc4cnc(N)c5ncccc45)n(C)n3)cc2C(F)(F)F)CC1`, the growth is reported as 104% (inactive). For `N#CSCC1CC(O)(c2ccccc2)CC(c2ccc(Cl)cc2)O1` (stereo not given), the growth was 47.3% (inactive). With `CNC(=O)c1c(C)oc2cc(Oc3ncnc4cc(OC)c(OC)cc34)ccc12` the growth was 106% (inactive). `O=c1[nH]c(N2CCOCC2)nc2scc(-c3ccccc3)c12` was tested, and the growth was 86.2% (inactive). With `NC(=O)N/N=C\c1ccco1` the growth was 119% (inactive). In the case of `O=C(Nc1cccc(-n2cc(-c3ccncc3)c(-c3ccc(O)c(Cl)c3)n2)c1)c1cc(C(F)(F)F)cc(C(F)(F)F)c1`, the growth is reported as 61.6% (inactive). `C=C1C(=O)O[C@H]2[C@H]1CC/C(CNS(=O)(=O)c1cccc3ccccc13)=C\CC[C@@]1(C)O[C@@H]21` was tested, and the growth was 1.44% (active). With `O=c1nc(NO)[nH]c(=O)n1Cc1ccccc1` the growth was 107% (inactive). `CCC1CCC(C)NC1` (stereo not given) was tested, and the growth was 92.4% (inactive). For `Cc1c(O)ccc(SC#N)c1C`, the growth was 112% (inactive). In the case of `Cc1ccc2c(c1)c(-c1nc(-c3c[nH]c4ncccc34)cs1)cn2C`, the growth is reported as -2.68% (active). With `O=C1c2cc3c(cc2-c2c1c1ccc(Cl)cc1c(=O)n2CCCN1CCOCC1)OCO3` the growth was 31.6% (inactive). With `CNC(=O)c1cc(Oc2cccc3nc(NC(=O)Nc4cc(C(F)(F)F)ccc4Cl)ccc23)ccn1` the growth was 111% (inactive). For `CCCCNCCC(O)c1cc2ccc(C(F)(F)F)cc2c2cc(C(F)(F)F)ccc12` (stereo not given), the growth was -91% (active).

— PubChem BioAssay (NCI)
